Measurements reported in ChEMBL document CHEMBL2218924, “A broad activity screen in support of a chemogenomic map for kinase signalling research and drug discovery” (Biochem J, 2013).

Legend:
[1] = biological target: Protein kinase C eta type (Homo sapiens) (UniProt P24723); conditions: at 1 µM
[2] = biological target: Protein kinase C eta type (Homo sapiens) (UniProt P24723); conditions: at 10 µM
[3] = biological target: Protein kinase C theta type (Homo sapiens) (UniProt Q04759); conditions: at 1 µM
[4] = biological target: Protein kinase C theta type (Homo sapiens) (UniProt Q04759); conditions: at 10 µM
[5] = biological target: T1, Protein kinase C iota type (Homo sapiens) (UniProt P41743); conditions: at 1 µM
T1 sequence (whole entry): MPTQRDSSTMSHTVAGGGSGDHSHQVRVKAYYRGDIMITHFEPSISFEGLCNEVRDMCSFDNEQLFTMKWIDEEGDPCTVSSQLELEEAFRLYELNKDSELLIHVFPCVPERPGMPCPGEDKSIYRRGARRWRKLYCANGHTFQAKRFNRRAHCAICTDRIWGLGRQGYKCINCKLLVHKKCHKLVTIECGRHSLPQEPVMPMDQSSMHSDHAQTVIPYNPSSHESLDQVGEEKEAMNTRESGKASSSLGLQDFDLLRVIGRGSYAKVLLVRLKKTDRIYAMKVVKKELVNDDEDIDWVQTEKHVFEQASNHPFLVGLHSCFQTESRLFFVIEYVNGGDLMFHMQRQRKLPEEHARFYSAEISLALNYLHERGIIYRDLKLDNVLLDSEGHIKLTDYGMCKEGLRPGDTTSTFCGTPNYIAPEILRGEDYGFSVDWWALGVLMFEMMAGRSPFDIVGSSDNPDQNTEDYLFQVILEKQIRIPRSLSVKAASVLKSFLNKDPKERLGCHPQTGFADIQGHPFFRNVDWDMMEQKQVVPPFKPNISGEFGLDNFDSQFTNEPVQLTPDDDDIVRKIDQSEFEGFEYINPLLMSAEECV

[6] = biological target: T1, Protein kinase C iota type (Homo sapiens); conditions: at 10 µM
[7] = biological target: T2, Serine/threonine-protein kinase D2 (Homo sapiens) (UniProt Q9BZL6); conditions: at 1 µM
T2 sequence (whole entry): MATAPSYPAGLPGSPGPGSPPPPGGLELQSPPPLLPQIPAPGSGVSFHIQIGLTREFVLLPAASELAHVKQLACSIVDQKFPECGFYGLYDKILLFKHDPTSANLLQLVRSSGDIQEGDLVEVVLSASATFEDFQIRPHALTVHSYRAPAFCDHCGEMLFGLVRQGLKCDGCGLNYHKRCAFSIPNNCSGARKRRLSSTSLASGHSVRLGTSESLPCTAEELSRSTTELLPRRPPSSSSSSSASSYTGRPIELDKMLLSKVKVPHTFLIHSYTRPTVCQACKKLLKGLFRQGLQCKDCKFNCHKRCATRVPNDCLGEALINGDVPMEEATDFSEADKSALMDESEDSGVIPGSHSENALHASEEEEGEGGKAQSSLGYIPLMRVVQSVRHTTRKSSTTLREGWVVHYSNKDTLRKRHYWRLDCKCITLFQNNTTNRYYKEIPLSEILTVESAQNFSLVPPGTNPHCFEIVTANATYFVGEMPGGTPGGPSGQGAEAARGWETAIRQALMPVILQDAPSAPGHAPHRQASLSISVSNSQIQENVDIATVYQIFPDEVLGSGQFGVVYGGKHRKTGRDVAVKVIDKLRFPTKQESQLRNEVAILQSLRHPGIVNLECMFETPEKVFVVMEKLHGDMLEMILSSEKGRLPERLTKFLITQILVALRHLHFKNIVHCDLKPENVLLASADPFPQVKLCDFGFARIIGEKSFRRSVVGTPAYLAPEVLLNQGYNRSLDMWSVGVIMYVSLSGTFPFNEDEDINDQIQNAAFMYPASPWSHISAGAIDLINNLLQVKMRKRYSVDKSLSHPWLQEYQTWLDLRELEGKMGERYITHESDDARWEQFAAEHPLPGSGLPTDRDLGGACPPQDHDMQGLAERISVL

[8] = biological target: T2, Serine/threonine-protein kinase D2 (Homo sapiens); conditions: at 10 µM
[9] = biological target: T3, cGMP-dependent protein kinase 1 (Homo sapiens) (UniProt Q13976); conditions: at 1 µM
T3 sequence (whole entry): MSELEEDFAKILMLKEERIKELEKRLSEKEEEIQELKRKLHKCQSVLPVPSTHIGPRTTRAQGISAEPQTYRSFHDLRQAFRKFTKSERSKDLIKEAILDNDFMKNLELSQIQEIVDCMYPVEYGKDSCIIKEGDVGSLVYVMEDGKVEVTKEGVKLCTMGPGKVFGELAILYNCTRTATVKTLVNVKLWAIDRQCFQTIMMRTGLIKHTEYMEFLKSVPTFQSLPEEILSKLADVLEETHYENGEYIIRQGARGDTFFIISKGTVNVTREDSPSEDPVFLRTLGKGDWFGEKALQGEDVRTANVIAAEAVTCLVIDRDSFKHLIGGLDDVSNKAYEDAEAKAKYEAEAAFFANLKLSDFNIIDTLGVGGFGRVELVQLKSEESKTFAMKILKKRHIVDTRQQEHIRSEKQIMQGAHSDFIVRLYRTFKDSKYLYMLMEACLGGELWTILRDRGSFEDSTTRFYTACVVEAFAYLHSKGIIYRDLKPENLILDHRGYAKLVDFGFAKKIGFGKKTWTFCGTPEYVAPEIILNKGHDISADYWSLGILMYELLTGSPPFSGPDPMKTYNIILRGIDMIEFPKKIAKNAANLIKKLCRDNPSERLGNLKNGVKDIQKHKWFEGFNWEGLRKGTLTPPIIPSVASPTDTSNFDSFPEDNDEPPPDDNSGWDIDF

[10] = biological target: T3, cGMP-dependent protein kinase 1 (Homo sapiens); conditions: at 10 µM
[11] = biological target: T3, cGMP-dependent protein kinase 1 (Homo sapiens); conditions: at 1 µM; remark: listed apart in the source
[12] = biological target: T3, cGMP-dependent protein kinase 1 (Homo sapiens); conditions: at 10 µM; remark: listed apart in the source
[13] = biological target: T4, MAP kinase-activated protein kinase 5 (Homo sapiens) (UniProt Q8IW41); conditions: at 1 µM
T4 sequence (whole entry): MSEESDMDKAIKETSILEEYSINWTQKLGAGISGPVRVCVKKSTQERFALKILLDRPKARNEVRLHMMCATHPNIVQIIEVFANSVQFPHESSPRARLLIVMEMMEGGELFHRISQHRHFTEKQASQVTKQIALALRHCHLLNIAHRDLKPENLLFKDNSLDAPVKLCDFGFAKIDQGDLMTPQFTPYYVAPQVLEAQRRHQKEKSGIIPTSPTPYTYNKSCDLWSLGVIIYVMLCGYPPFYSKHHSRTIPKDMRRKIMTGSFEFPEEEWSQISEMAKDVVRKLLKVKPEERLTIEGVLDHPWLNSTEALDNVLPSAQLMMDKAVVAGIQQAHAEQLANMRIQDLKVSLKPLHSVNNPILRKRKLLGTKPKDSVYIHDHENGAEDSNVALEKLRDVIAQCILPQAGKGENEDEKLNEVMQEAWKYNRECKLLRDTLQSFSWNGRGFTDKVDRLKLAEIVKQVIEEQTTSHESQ

[14] = biological target: T4, MAP kinase-activated protein kinase 5 (Homo sapiens); conditions: at 10 µM
[15] = biological target: Serine/threonine-protein kinase N2 (Homo sapiens) (UniProt Q16513); conditions: at 1 µM
[16] = biological target: Serine/threonine-protein kinase N2 (Homo sapiens) (UniProt Q16513); conditions: at 10 µM
[17] = biological target: Tyrosine-protein kinase FRK (Homo sapiens) (UniProt P42685); conditions: at 1 µM
[18] = biological target: Tyrosine-protein kinase FRK (Homo sapiens) (UniProt P42685); conditions: at 10 µM
[19] = biological target: T5, Serine/threonine-protein kinase D1 (Homo sapiens) (UniProt Q15139); conditions: at 1 µM
T5 sequence (whole entry): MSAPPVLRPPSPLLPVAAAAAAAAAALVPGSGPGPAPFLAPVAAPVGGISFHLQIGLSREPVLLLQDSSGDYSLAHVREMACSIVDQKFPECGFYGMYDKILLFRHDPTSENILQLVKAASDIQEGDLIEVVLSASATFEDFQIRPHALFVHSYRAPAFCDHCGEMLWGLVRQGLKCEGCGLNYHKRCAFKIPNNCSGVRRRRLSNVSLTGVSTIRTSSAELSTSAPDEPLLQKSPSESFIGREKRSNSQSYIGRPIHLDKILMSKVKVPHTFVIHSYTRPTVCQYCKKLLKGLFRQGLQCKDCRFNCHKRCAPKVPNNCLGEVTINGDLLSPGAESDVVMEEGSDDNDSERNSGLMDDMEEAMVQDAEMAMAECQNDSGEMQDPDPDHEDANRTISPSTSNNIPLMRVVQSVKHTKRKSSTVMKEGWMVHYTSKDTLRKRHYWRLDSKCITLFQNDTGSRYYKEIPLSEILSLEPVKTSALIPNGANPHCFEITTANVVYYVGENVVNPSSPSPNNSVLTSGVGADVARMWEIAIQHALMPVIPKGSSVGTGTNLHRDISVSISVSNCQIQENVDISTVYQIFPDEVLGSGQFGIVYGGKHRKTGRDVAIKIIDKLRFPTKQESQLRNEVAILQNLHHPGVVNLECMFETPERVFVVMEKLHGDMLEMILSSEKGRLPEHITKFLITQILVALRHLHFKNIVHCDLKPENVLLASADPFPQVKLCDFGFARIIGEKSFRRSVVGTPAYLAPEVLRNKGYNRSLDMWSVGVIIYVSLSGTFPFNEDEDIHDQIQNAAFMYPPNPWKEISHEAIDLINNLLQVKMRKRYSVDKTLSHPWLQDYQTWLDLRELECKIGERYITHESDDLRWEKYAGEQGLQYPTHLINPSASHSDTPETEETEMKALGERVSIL

[20] = biological target: T5, Serine/threonine-protein kinase D1 (Homo sapiens); conditions: at 10 µM

Chain of Serine/threonine-protein kinase N2 (Homo sapiens) (Q16513 whole entry, looked up): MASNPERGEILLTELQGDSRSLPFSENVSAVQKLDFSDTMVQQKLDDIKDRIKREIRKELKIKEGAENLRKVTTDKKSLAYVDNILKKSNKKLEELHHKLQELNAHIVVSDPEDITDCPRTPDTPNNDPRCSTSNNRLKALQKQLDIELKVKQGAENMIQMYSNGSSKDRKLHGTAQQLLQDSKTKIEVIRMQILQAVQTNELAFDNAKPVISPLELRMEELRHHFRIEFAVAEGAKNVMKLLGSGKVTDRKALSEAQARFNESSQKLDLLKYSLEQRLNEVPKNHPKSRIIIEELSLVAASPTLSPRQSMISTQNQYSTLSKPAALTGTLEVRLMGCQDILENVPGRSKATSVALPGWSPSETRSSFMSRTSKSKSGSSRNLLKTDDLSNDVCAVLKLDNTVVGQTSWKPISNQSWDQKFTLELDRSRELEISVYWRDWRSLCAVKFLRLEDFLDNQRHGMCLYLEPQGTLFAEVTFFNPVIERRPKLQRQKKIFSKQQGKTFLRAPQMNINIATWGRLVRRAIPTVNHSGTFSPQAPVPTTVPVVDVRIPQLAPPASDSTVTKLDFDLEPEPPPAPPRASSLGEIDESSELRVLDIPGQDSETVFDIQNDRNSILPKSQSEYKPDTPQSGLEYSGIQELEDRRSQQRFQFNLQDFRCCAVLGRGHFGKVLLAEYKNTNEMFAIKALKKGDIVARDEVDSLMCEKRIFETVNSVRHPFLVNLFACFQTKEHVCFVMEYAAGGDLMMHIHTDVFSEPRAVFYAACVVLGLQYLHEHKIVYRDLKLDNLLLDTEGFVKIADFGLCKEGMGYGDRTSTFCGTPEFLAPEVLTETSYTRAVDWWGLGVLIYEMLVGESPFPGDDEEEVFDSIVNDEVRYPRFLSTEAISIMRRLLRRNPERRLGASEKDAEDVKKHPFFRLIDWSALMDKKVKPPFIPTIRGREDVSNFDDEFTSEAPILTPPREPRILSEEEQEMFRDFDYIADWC
Chain of Tyrosine-protein kinase FRK (Homo sapiens) (P42685 whole entry): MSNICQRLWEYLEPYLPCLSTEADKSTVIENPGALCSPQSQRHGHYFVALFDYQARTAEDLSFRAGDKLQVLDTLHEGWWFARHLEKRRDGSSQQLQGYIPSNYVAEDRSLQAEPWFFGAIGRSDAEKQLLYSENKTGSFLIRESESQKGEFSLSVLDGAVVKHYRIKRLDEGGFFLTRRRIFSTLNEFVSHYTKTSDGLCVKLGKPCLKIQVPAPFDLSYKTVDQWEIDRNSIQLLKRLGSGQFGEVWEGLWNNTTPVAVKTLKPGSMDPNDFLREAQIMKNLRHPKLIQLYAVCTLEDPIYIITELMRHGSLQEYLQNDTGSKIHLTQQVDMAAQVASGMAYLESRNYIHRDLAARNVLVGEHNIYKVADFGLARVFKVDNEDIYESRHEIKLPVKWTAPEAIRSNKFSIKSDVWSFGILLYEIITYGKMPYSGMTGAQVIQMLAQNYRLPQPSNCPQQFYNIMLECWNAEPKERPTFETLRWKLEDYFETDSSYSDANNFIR
Chain of Protein kinase C theta type (Homo sapiens) (Q04759 whole entry, looked up): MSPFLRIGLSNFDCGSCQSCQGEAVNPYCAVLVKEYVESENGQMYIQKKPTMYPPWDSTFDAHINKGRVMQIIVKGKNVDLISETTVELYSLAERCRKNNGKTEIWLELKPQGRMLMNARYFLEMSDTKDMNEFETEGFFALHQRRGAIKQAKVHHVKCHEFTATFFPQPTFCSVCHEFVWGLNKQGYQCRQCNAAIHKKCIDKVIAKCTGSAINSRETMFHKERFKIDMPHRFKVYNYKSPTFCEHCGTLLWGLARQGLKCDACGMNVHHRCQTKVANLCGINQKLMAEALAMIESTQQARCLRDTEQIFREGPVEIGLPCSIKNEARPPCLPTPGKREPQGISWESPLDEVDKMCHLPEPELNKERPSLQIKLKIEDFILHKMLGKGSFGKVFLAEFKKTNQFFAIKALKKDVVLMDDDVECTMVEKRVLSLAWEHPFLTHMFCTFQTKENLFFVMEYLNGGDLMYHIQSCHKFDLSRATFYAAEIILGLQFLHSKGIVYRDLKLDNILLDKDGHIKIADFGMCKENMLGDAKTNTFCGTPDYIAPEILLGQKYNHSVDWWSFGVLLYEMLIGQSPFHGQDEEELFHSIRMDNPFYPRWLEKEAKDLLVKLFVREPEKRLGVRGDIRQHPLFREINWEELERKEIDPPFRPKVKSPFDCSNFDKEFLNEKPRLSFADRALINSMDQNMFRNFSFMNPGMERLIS
Chain of Protein kinase C eta type (Homo sapiens) (P24723 whole entry): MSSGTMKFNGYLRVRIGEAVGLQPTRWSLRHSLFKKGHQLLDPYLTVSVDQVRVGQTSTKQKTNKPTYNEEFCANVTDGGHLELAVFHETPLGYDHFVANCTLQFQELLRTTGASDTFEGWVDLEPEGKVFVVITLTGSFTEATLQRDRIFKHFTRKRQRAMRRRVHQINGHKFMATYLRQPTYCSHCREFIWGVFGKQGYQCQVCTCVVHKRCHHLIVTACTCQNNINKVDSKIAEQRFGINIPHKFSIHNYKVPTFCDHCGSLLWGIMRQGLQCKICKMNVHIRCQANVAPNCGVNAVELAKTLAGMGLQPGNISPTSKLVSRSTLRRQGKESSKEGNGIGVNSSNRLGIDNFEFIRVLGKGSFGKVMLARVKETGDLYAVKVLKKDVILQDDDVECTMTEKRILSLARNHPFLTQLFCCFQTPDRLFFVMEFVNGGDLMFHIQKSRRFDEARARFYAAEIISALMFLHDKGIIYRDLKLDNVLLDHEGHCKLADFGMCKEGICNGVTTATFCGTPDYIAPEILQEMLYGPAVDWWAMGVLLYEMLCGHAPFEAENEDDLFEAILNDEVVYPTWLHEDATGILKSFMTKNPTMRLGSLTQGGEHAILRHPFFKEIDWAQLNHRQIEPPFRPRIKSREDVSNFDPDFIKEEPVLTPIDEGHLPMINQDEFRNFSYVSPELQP

SMILES | residual activity [1] [%] | residual activity [2] [%] | residual activity [3] [%] | residual activity [4] [%] | residual activity [5] | residual activity [6] [%] | residual activity [7] [%] | residual activity [8] [%] | residual activity [9] [%] | residual activity [10] [%] | residual activity [11] [%] | residual activity [12] [%] | residual activity [13] [%] | residual activity [14] [%] | residual activity [15] [%] | residual activity [16] [%] | residual activity [17] [%] | residual activity [18] [%] | residual activity [19] [%] | residual activity [20] [%]
Cc1cc2ncc(-c3ccccc3)nc2cc1C | 107 | 84 | 110 | 102 | 83% (inactive) | 78 | 104 | 110 | 110 | 130 | 83 | 94 | 101 | 73 | 102 | 107 | 105 | 88 | – | –
CCN(CC)C(=O)c1ccc(Nc2nc(OCC3CCCCC3)c3nc[nH]c3n2)cc1 | – | 55 | 78 | 39 | 99% (inactive) | 103 | 93 | 51 | – | – | – | – | – | 12 | 66 | 12 | 78 | 38 | 72 | 23
N#CC(C#N)=C(N)/C(C#N)=C/c1ccc(O)cc1 | 118 | 81 | – | – | 81% (inactive) | 75 | – | – | – | – | – | – | – | 92 | – | 117 | – | 91 | 93 | –
Cc1cccc(-c2[nH]c(C(C)(C)C)nc2-c2ccc3c(c2)OCO3)n1 | 84 | 80 | 96 | 95 | 85% (inactive) | 76 | 103 | 106 | – | – | – | – | 92 | 77 | – | – | – | 92 | – | 72
COc1ccc(OC)c2c(=S)c3ccccc3[nH]c12 | 77 | 63 | 81 | 89 | 109% (inactive) | 80 | 108 | 84 | 93 | 109 | 94 | 76 | 96 | 90 | 99 | 88 | 95 | 99 | 96 | 73
O=C1Nc2ccc(Br)cc2/C1=C\c1cc2c([nH]1)CCCC2 | 102 | 73 | 100 | 99 | 84% (inactive) | 78 | – | 106 | 100 | 99 | 105 | 97 | 82 | 99 | – | 112 | 102 | 103 | – | –
COc1cc2ncc(-c3ccccc3)nc2cc1OC | – | – | – | – | – | 68 | 96 | 99 | – | – | – | – | 125 | 85 | – | – | 90 | 90 | – | –
CCOc1cc2ncnc(Nc3cccc(Br)c3)c2cc1OCC | 82 | 88 | 116 | 106 | 87% (inactive) | 95 | 104 | 113 | 108 | 91 | 95 | 66 | 79 | 82 | 93 | 79 | 40 | 5 | 101 | 54
